rat GALR2 ag = GALR2 (rat) receptor agonism; O08726; cell-based GALR2 agonist screen; activation, % at 10 µM; 16,000 compounds, 0.5% hits; AID 833; in the data active = activation above about 15%
Target sequence (O08726 whole entry, looked up): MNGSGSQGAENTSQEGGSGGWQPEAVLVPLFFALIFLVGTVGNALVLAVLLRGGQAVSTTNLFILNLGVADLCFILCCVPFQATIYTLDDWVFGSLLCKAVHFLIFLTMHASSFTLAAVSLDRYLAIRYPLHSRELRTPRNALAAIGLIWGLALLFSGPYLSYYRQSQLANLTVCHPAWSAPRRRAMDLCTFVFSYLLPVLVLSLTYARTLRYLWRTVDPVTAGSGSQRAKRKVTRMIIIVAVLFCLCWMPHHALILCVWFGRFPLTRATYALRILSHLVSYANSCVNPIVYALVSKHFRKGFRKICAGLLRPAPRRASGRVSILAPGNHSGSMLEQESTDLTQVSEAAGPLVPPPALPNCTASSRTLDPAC
S1P1 agonist = S1P1 (human) receptor agonism; 16,000 compounds, 1.5% hits; P21453; AID 1044; S1P1 agonist cell-based reporter assay; activation, % at 4.5 µM; in the data active = activation above about 80%
* marks the source's active call; other numbers are inactive results. Shown are actives, neighbours in structure and some others; about 2% of the full set was active somewhere.

What do the screens show for `CNc1ncnc(NNC(=O)Nc2ccc(OC(F)(F)F)cc2)c1[N+](=O)[O-]`?
rat GALR2 ag: -5.7; S1P1 agonist: -23.7

Results for COCCOc1cc2ncnc(N3CCC(C(=O)O)CC3)c2cc1OCCOC ?
rat GALR2 ag: -2.0; S1P1 agonist: 113.4*

Results for Cc1cc(NC(=O)c2cc(-c3ccccc3)c(C(F)(F)F)s2)on1 ?
rat GALR2 ag: -4.3; S1P1 agonist: -5.0

What do the screens show for `Cc1ccc(S(=O)(=O)NC(=O)Nc2ccccc2N2CCCCC2)cc1`?
rat GALR2 ag: -7.9; S1P1 agonist: -4.1

How did COC(=O)c1scc(C#N)c1N/N=C(\C#N)S(=O)(=O)c1cccs1 do in these assays?
rat GALR2 ag: -4.7; S1P1 agonist: 34.0

Results for COc1ccc(S(=O)(=O)N2CCN(c3ccc(C(F)(F)F)cc3[N+](=O)[O-])CC2)cc1OC ?
rat GALR2 ag: 79.7*; S1P1 agonist: 51.3

How did O=C(Nc1ccc(Oc2cccc(C(F)(F)F)c2)nc1)c1ccc2c(c1)CCO2 do in these assays?
rat GALR2 ag: -1.0; S1P1 agonist: 90.1*

Results for Cc1nc2nc(N)[nH]c(=O)c2nc1C ?
rat GALR2 ag: -6.0; S1P1 agonist: 110.9*

How did Cc1cc(C)n(-c2ncnc3c2nnn3Cc2ccccc2Cl)n1 do in these assays?
rat GALR2 ag: -3.5; S1P1 agonist: -3.4

What do the screens show for `C/C(=N\Nc1c([N+](=O)[O-])cc(C(F)(F)F)cc1[N+](=O)[O-])c1cccnc1`?
rat GALR2 ag: -5.2; S1P1 agonist: -14.1

What do the screens show for `CSc1nsc(SC)c1C(=O)NCCSCc1ccc(Cl)cc1`?
rat GALR2 ag: -6.2; S1P1 agonist: 0.0

What do the screens show for `N#C/C(=C\Nc1ccc(F)c(Cl)c1)C(=O)C1CC1`?
rat GALR2 ag: -3.5; S1P1 agonist: -15.6

Results for COc1ccc(NC(=S)NC(=O)c2ccccc2)c([N+](=O)[O-])c1 ?
rat GALR2 ag: -5.7; S1P1 agonist: 1.6

How did Cc1c(C#N)c2nc3ccccc3n2c(=O)/c1=C\NN1C(=O)CNC1=S do in these assays?
rat GALR2 ag: -6.6; S1P1 agonist: 0.1

What do the screens show for `Cn1sc(=O)c2cc(S(=O)(=O)Nc3ccccc3N3CCCCC3)ccc21`?
rat GALR2 ag: 15.9*; S1P1 agonist: -2.7

How did O=C(NCc1ccco1)c1ccc(Cl)cc1[N+](=O)[O-] do in these assays?
rat GALR2 ag: -4.5; S1P1 agonist: 13.5

What do the screens show for `Cc1c(-c2c(C#N)cnn2-c2ccc([N+](=O)[O-])cc2)sc2ccc(Cl)cc12`?
rat GALR2 ag: -7.4; S1P1 agonist: -6.2

What do the screens show for `O=[N+]([O-])c1ccc(N/N=C/c2ccccc2)c([N+](=O)[O-])c1`?
rat GALR2 ag: -6.0; S1P1 agonist: -3.3

How did CCOc1ncnc2c1nnn2Cc1ccccc1Cl do in these assays?
rat GALR2 ag: 20.3*; S1P1 agonist: -12.5

How did Cc1nn(-c2ccccc2)nc1C(=O)NNC(=O)CSCc1cccc2ccccc12 do in these assays?
rat GALR2 ag: -8.4; S1P1 agonist: 89.4*

Results for CCOC(=O)c1cc(NS(=O)(=O)c2ccc3c(c2)CCO3)ccc1N1CCCCC1 ?
rat GALR2 ag: 10.9; S1P1 agonist: -15.4

What do the screens show for `CC(=O)Nc1cccc(OCCCNS(=O)(=O)c2ccc(Oc3cccc(Cl)c3C#N)cc2)c1`?
rat GALR2 ag: -5.7; S1P1 agonist: 93.4*

Results for Cc1ccc(S(=O)(=O)n2nccc2-c2c(C)nc3ccccn23)cc1 ?
rat GALR2 ag: -7.1; S1P1 agonist: 87.5*

How did Cc1nn(-c2ccccc2)nc1C(=O)NNC(=O)NC(=O)c1ccccc1Cl do in these assays?
rat GALR2 ag: -6.1; S1P1 agonist: 16.4

How did O=C1C=CC(=O)N1Cc1cccs1 do in these assays?
rat GALR2 ag: -4.6; S1P1 agonist: -15.2

Results for O=C(/C=C/Sc1nc2ccccc2o1)c1ccc(F)cc1 ?
rat GALR2 ag: -14.7; S1P1 agonist: -13.4

How did Cc1ccn2c([N+](=O)[O-])cnc2c1 do in these assays?
rat GALR2 ag: -2.2; S1P1 agonist: -2.0

Results for CCOC(=O)c1c(NC(=S)Nc2cc(C)nn2-c2ccccc2)sc(C)c1C ?
rat GALR2 ag: -8.7; S1P1 agonist: 10.4

What do the screens show for `Cc1cc(C(=O)Nc2ccccc2N2CCCCC2)c(C)o1`?
rat GALR2 ag: -7.5; S1P1 agonist: -10.1

Results for N#Cc1c(C(F)(F)F)c([N+](=O)[O-])c(-c2cccc([N+](=O)[O-])c2)[nH]c1=O ?
rat GALR2 ag: 25.1*; S1P1 agonist: -2.5

What do the screens show for `CCOC(=O)/C(C#N)=N/Nc1ccsc1C(=O)OC`?
rat GALR2 ag: 0.8; S1P1 agonist: -6.1

How did N/C(Cc1ccc(-c2csnn2)cc1)=N\OC(=O)c1ccc(C(F)(F)F)cc1 do in these assays?
rat GALR2 ag: -5.8; S1P1 agonist: -3.3

Results for N#C/C(=C\Nc1ccc2c(c1)OCCO2)C(=O)c1ccc(Cl)cc1 ?
rat GALR2 ag: -2.3; S1P1 agonist: 84.8*

What do the screens show for `O=C(C=C1SCCS1)c1cccc(C(F)(F)F)c1`?
rat GALR2 ag: -8.5; S1P1 agonist: 5.3

What do the screens show for `Cc1[nH]c2ccccc2c1SCc1n[nH]c(=S)n1C`?
rat GALR2 ag: 20.1*; S1P1 agonist: 0.0

What do the screens show for `Cc1onc(-c2c(F)cccc2Cl)c1C(=O)Oc1ccccc1`?
rat GALR2 ag: -12.3; S1P1 agonist: 95.4*

How did CCOC(=O)c1c(C)csc1NC(=O)c1cccs1 do in these assays?
rat GALR2 ag: 18.6*; S1P1 agonist: -10.0

What do the screens show for `CC(C)(C)c1ccc(Oc2ccc(NC(=O)c3ccco3)cn2)cc1`?
rat GALR2 ag: -3.4; S1P1 agonist: 37.6

How did O=c1c2c(-c3ccc([N+](=O)[O-])cc3)onc2n(-c2ccccc2)c(=O)n1-c1ccccc1 do in these assays?
rat GALR2 ag: -8.3; S1P1 agonist: 123.0*

How did CCOC(=O)c1ccc(OCCOC)c(OCCOC)c1 do in these assays?
rat GALR2 ag: -5.9; S1P1 agonist: 16.2

What do the screens show for `CC1(O)C2CC3CC(C2)CC1C3` (centres undefined)?
rat GALR2 ag: -1.5; S1P1 agonist: -4.2

What do the screens show for `Cc1c2c(=O)n(C)ncc2c(-c2ccccc2)n1-c1ccc([N+](=O)[O-])cc1`?
rat GALR2 ag: -8.1; S1P1 agonist: 25.6

How did Cc1ccc(OCC(O)CN2CCC(C(N)=O)CC2)c([N+](=O)[O-])c1 (centres undefined) do in these assays?
rat GALR2 ag: -4.5; S1P1 agonist: 1.4

What do the screens show for `O=C1CSC2(CCCCC2)N1`?
rat GALR2 ag: -3.7; S1P1 agonist: -5.3

How did N#Cc1ccccc1N1CCOCC1 do in these assays?
rat GALR2 ag: -4.2; S1P1 agonist: -9.6

How did CCOC(=O)CSc1c(C)[nH]c2ccccc12 do in these assays?
rat GALR2 ag: -7.9; S1P1 agonist: -7.6

Results for O=[N+]([O-])c1ccc(OCS(=O)(=O)c2ccc(F)cc2F)c(Cl)c1 ?
rat GALR2 ag: -4.8; S1P1 agonist: 15.9

How did CCOC(=O)CNc1ccc(C(F)(F)F)cc1 do in these assays?
rat GALR2 ag: 61.1*; S1P1 agonist: 5.2

Results for O=C(Sc1ccccn1)c1cnn(-c2ccccc2)c1C(F)(F)F ?
rat GALR2 ag: -4.7; S1P1 agonist: -3.6

What do the screens show for `CC(=O)n1nccc1-c1c(C)nc2ccccn12`?
rat GALR2 ag: -4.8; S1P1 agonist: -2.4

How did O=[N+]([O-])c1cccc(-c2c[nH]c(=S)[nH]2)c1 do in these assays?
rat GALR2 ag: -6.9; S1P1 agonist: -4.8

Results for C/C(=N\Nc1ccccc1)c1ccc(Oc2ncc([N+](=O)[O-])s2)cc1 ?
rat GALR2 ag: -5.0; S1P1 agonist: -3.4

How did N#C/C(=N\Nc1ccc(C(F)(F)F)cc1)S(=O)(=O)c1cccs1 do in these assays?
rat GALR2 ag: -12.0; S1P1 agonist: 110.4*

What do the screens show for `CCOC(=O)c1cnc2cc(-c3ccccc3)nn2c1C`?
rat GALR2 ag: -6.9; S1P1 agonist: -5.0
